Only some compounds are listed: those with a hit (about 3.4% of all), similar ones and a draw of the others.
FBW7 activator: activators of human E3 ligase FBW7 | 0.13% of 650,000 active | normalized activity (activation), % at 26.1 µM | Q969H0 | AlphaScreen FBW7–phospho-cyclin E peptide binding, activator screen | AID 1259310; in the data active = normalized activity above about 1.9%;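 also: purified mutant Fbw7 with reduced substrate affinity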
Target sequence (Q969H0 whole entry, looked up): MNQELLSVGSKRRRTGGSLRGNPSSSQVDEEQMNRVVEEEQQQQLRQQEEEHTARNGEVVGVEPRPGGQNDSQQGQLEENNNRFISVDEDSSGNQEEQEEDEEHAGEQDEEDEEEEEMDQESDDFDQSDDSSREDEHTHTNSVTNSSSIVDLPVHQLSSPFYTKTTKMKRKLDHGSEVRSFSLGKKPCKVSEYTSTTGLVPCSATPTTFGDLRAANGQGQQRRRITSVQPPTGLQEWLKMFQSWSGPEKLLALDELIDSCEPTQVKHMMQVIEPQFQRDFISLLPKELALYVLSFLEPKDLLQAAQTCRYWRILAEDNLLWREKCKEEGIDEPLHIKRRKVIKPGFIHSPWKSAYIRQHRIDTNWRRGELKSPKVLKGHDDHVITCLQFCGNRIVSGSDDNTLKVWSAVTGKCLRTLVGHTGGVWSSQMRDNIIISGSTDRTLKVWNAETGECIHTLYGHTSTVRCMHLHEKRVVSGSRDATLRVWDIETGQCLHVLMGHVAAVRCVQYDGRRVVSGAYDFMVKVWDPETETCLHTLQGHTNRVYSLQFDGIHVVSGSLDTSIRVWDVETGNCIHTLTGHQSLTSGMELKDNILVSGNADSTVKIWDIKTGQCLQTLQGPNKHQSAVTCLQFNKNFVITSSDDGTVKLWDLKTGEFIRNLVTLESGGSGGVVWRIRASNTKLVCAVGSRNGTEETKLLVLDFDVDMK
GPR151 activ: activates the human receptor GPR151; 1% of 650,000 active; PathHunter beta-arrestin GPR151 cells, luminescence; activation, % at 11.2 µM; Q8TDV0; AID 1508602; in the data active = activation above about 4.9%
TEAD-YAP inh: TEAD-YAP interaction inhibition. HEK-TIYL cells, TEAD-Gal4/YAP UAS-luciferase luminescence. inhibition, % at 9.12 µM. 1.4% of 640,000 active. AID 1259422; in the data active = inhibition above about 32%
MITF inh: human MITF inhibition, primary screen; 0.91% of 650,000 active; AlphaScreen MITF homodimerization, bead proximity signal; O75030; inhibition, % at 2.6 µM; in the data active = inhibition above about 50%
Hits are given with their value; n = inactive.

SMILES	FBW7 activator	GPR151 activ	TEAD-YAP inh	MITF inh
COc1cc(Nc2nc(-c3cccs3)nc3c2ncn3-c2ccccc2)cc(OC)c1OC	n	n	n	n
C/C(=N\NC(=S)NCCc1ccccc1)c1ccccn1	n	n	88	n
Cc1ccc(OCCOCCN2CCOCC2)c(C)c1	n	n	n	n
COc1ccc(CCNc2ncnc3[nH]ncc23)cc1	n	n	n	n
Cc1ccc(NC(=O)NC23CC4CC(CC(C4)C2)C3)cc1NC(=O)NC12CC3CC(CC(C3)C1)C2	n	n	n	n
COc1ccc2c(c1)CC(C(=O)Nc1ccc(-c3cn[nH]c3)cc1OCCO)CO2 (centres undefined)	n	n	39	n
O=C1/C(=C/c2ccncc2)CCC/C1=C\c1ccncc1	n	n	59	n
N#Cc1c(NC(=O)c2cc([N+](=O)[O-])ccc2Cl)sc2c1CCCC2	n	n	48.9	n
CCOc1ccc(/C=C2\SC(N3CCOCC3)=NC2=O)cc1	2.3	n	n	n
COC(=O)c1ccc(/C=c2\sc3nc4ccccc4n3c2=O)cc1	n	n	n	n
O=C1c2nccnc2C(=O)N1c1ccc(Cl)c(C(F)(F)F)c1	n	n	n	n
COc1ccccc1C(=O)Nc1cccc(N2CCC(NCCc3cnccn3)CC2)c1	n	n	n	n
Cc1ccc(-c2cc(C(=O)N/N=C/c3cccc(O)c3)[nH]n2)cc1	n	n	35	n
Cc1nc(=O)c(-c2ccccc2)c(C)n1-c1ccc(C(=O)O)cc1	n	n	n	n
COc1ccc2c(c1)CC(C(=O)Nc1cc3cc(-c4ccncc4)ccc3cn1)CO2 (centres undefined)	n	n	59	n
CN(C)CCNC(=O)c1cccc(-c2cnn3c(NCc4cccs4)ccnc23)c1	n	n	93.0	n
COc1ccc(CNCc2cc(OC)c(OC)c(OC)c2)cc1C	n	n	n	51
CCN(c1ccccc1)S(=O)(=O)c1ccc2[nH]c(=O)ccc2c1	n	n	n	n
CCc1ccc(C(=O)COC(=O)c2ccccc2[N+](=O)[O-])cc1	n	n	55	n
CC(=O)N1CCc2c(sc(NC(=O)/C=C/c3cccs3)c2C#N)C1	n	n	58.0	n
COc1ccc2c(c1)C(c1cccs1)=NNC(c1ccncc1)=N2	n	n	n	n
CCOC(=O)c1ccc(NC(=O)c2sc(N)c(C(=O)OCC)c2C)cc1	n	n	61.1	n
O=C1CCCN1CCn1cnc2c(Nc3ccc(N4CCOCC4)cc3)nc(N3CCN(c4ccccn4)CC3)nc21	n	n	n	n
COc1ccccc1/C=C1\C(=O)ON=C1C	n	n	n	70.6
CCOC(=O)C1=C(C)N=c2s/c(=C\c3ccccc3)c(=O)n2C1c1ccc(F)cc1 (centres undefined)	n	n	n	n
SMILES	FBW7 activator	GPR151 activ	TEAD-YAP inh	MITF inh
Cn1c2ccccc2c(=O)c2c(=O)n(Cc3ccccc3)c(-c3ccco3)nc21	n	n	n	n
CCOC(=O)C1CCN(c2nc(-c3ccncc3)nc3cnccc23)CC1	n	n	33	n
CC/C(C)=N\NC(=O)c1cc(OC)c(OC)c(OC)c1	n	n	58.0	n
COC(CN(C)c1ccc(-c2ccc(O)cc2)cn1)OC	n	n	64	n
COc1ccc(/C=C2\Oc3cc(OC(=O)c4ccncc4)ccc3C2=O)cc1	n	n	68	n
CN1CCN(Cc2ccccc2C#Cc2ccccc2)CC1CCO (centres undefined)	n	n	n	n
CCCC/C(O)=C1\C(=O)CC(C)(C)CC1=Nc1cccc([N+](=O)[O-])c1	n	n	n	n
CCN(CC)C(=O)C1CCCc2c1[nH]c1ccc(Cl)cc21 (centres undefined)	n	n	59.0	n
Cc1[nH]n(-c2ccc(Cl)cc2)c(=O)c1C=Nc1ccc(S(=O)(=O)Nc2cc(Cl)ccc2O)cc1	n	n	n	n
N#Cc1sc2nccc(Nc3ccccc3)c2c1N	n	n	34	n
CCOc1ccc(CN2CCN(Cc3cccc(Oc4ccccc4)c3)CC2)cc1	n	n	n	n
CN(Cc1nc(-c2ccccc2)no1)C(=O)c1cc(Cc2ccc(F)cc2)no1	n	n	n	n
CCN1C(=O)c2cccc3c(N4CCCC4)ccc(c23)C1=O	2.1	n	n	n
O=C(Nc1ccc2nc3n(c(=O)c2c1)CCCCC3)C(=O)N1CC=C(c2ccccc2)CC1	n	n	n	n
N#Cc1ccc(Cn2c3ccccc3c3nc4cc(F)ccc4nc32)cc1	n	n	n	n
COc1cccc(/C=N/Nc2cccc3cccnc23)c1	n	n	44	n
CC1CCc2c(sc(NC(=O)c3cc4n(n3)C(C(F)(F)F)CC(c3ccc(Cl)cc3)N4)c2C#N)C1 (centres undefined)	n	n	n	n
